Abeta rescue – qHTS for compounds that reverse cellular toxicity of Amyloid beta (A-beta) peptide in yeast: Primary Screen; yeast expressing A-beta42, growth rescue, OD600, 48 h; response scale: 0% DMSO, 100% iron-clioquinol control; Potency, µM (top dose mostly 46.1 µM), hits mostly activators; 410,000 tested, 0.063% active; AID 1347071, 2019; further: nearly all actives have a fitted effect of over 55% in size
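Growth rescue measured by 600 nm absorbance after 48 h yeast culture at 30 C with compound. Values normalized between DMSO and an equimolar ferric chloride plus clioquinol control.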
aSyn rescue – qHTS of alpha-syn Inhibitors | 370,000 tested, 0.14% active | Yeast expressing alpha-synuclein, growth rescue, BacTiter-Glo, 24 h | Potency, µM (doses to about 46.1 µM), without a hit: at the highest dose growth rescue (activation), most hits filed as activators; further: % of control where 0% means no effect; nearly all actives have a fitted effect of over 65% in size
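Galactose-induced alpha-syn yeast (OD600=0.02, raffinose-pregrown) + pinned cpd, 24 hr, 30 deg C; growth by BacTiter-Glo luminescence. Growth restoration scores as activation.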
TDP-43 yeast inh – qHTS of TDP-43 Inhibitors; TDP-43 expressing yeast growth rescue, BacTiter-Glo, 24 h; Potency, µM (doses to about 46.1 µM), for the others: at the highest dose growth rescue (activation), usual class: activators; 410,000 tested, 1.8% active; AID 652104, 2013; further: % of control where 0% means no effect; nearly all actives have a fitted effect of over 50% in size
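Cell-based yeast growth screen: TDP-43 expression induced in galactose, inoculum OD600=0.02 after raffinose pregrowth to mid-log. Read-out BacTiter-Glo luminescence at 24 hr, 30 deg C; inhibition of toxicity seen as signal increase.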
Mito fusion act – qHTS Assay for Small Molecule Inhibitors of Mitochondrial Division or Activators of Mitochondrial Fusion; AID 485298, 2010; Potency, µM (highest dose often 46.1 µM), inactives show at the highest dose growth rescue (activation), most hits filed as activators; S. cerevisiae fusion-defective mutant growth rescue, CellTiterGlo 48 h; 320,000 tested, 0.23% active; further: % of control where 0% means no effect; nearly all actives have a fitted effect of over 45% in size
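S. cerevisiae fusion-defective temperature-sensitive mutants (e.g. fzo1-1, mgm1-5) grown 48 h at 37C in YPEG (ethanol/glycerol non-fermentable) medium with 23 nl compound per well; growth rescue read as CellTiterGlo luminescence.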
FUS yeast rescue – qHTS for Suppressors of FUS Proteinopathy: Primary screen using FUS-linked yeast assay | S. cerevisiae FUS-expressing, growth rescue, OD600, 24 h | Potency, µM (doses to about 76.6 µM), hits mostly activators | 390,000 tested, 0.24% active;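 further: plate controls were DMSO vehicle for no effect and reference control for full effect; nearly all actives have a fitted effect of over 55% in size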
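FUS-expressing yeast, raffinose-pregrown, induced in 2% galactose minimal medium at OD 0.005; compounds in a dilution series, 24hr at 30C. Growth restoration read as absorbance at 600 nm. CP55940 positive control, DMSO negative.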
The depositor's hits bear a star; i = inactive; ? = inconclusive; nt = no result given; [ ] = dose if it differs, or a comment. Most compounds without a hit are left out; they make up all but 2.2% or so of the library. The call rests on the fitted dose curve; in most records, active means well fitted curve in the direction sought with a large enough effect; inconclusive means small, poorly fitted or top-dose-only effect, or another doubt; inactive means no such curve, though single readings can be large; an effect the other way counts as inactive or inconclusive. Potency means the concentration at half of the fitted maximal effect.

SMILES | Abeta rescue | aSyn rescue | TDP-43 yeast inh | Mito fusion act | FUS yeast rescue
COC(=O)Nc1cccn(Cc2c(Cl)cccc2Cl)c1=O | ? | -7% | -20% | 3% | i
CC(=O)O[C@H]1CC[C@@]2(C)C(CCC3C2CC[C@]2(C)OC(=O)CCC32)C1 (some centres not stated) | i | 19% | 35µM* | 10% | i
Cc1ccc(-c2cc(-c3n[nH]c(=S)o3)c3ccccc3n2)cc1 | i | -14% | ? | ? | i
COC(=O)C1=C(C(=O)OC)[N+]2=C3N(C(=O)NC2(C)C)[C@H](CO)C[C@@]32c3ccccc3N(Cc3ccccc3)[C@@H]12 | i | -1% | -29% | nt | ?
Cc1ccc(Cl)cc1-n1ncc2c(NCCC3=CCCCC3)ncnc21 | i | nt | 35µM* | nt | ?
Cc1cccc(N2CCN(C(=O)C3(S(=O)(=O)c4ccc(Cl)cc4)CC3)CC2)c1C | i | 0% | 35µM* | -14% | ?
CC1CCN(c2nc3ccc(C(=O)O)cc3s2)CC1 | i | -11% | 4µM* | -21% | nt
COc1cccc(N2CCN(S(=O)(=O)c3ccc(-c4cc(C(F)(F)F)on4)s3)CC2)c1 | i | nt | 19% | nt | i
Clc1cccc(Nc2nc(-c3ccncc3)cs2)c1 | i | 3% | 13µM* | 1% | i
Cc1ccc(S(=O)(=O)N2CCN(C(=O)c3ccc4c(c3)OCO4)CC2)cc1 | i | -5% | -25% | 1% | i
CCOc1ccc(NS(=O)(=O)c2ccc3c4c(cccc24)C(=O)N3)cc1 | i | nt | 19% | nt | i
Cc1ccc(NC(=O)CSc2nnc(-c3ccco3)c(-c3ccco3)n2)cc1 | i | 8% | -3% | 2% | ?
CCc1ccccc1NC(=O)CN1C(=O)COc2ccc(S(=O)(=O)N3CCCCCC3)cc21 | i | nt | ? | nt | i
COc1ccc2sc(-c3ccccc3OC)c(C#CCCO)c2c1 | i | -12% | 20µM* | 25% | i
CCOc1ccc(CCNC(=O)c2c(C)oc3ncn(CC(C)C)c(=O)c23)cc1 | i | nt | 20µM* | nt | i
O=C(NC1CCSc2ccccc21)c1cccc(Cl)c1 (configuration not stated) | i | 4% | 5.6µM* | 2% | i
CC(C)(C)C(=O)Nc1nnc(SCc2cccc(F)c2)s1 | ? | -1% | ? | 5% | i
COc1cccc(N/C(SCc2ccccc2C)=C(/C#N)C(=O)NCc2cccs2)c1 | i | 3% | 8% | -5% | nt
COc1ccc2c(c1)NC(=O)CC(c1ccccc1)=N2 | i | -8% | 14µM* | -4% | i
CC(=O)N(C(C)=O)c1ncnc2c1c(-c1ccc(Cl)cc1)nn2C(C)(C)C | i | -26% | 0% | -9% | i
CCCCNc1c(-c2ccc(SC(C)CC)cc2)nc2cnccn12 (configuration not stated) | i | -71% | -93% | nt | 10µM*
O=C(c1c[nH]c(C(=O)N2CCN(c3ccccc3F)CC2)c1)c1cccc(Cl)c1Cl | 3.2µM* | ? | 25µM* | 0% | i
COc1ccc(C(O)c2nc(-c3ccncc3)cs2)cc1 (configuration not stated) | i | 7% | ? | nt | i
Cc1cccn2cc(-c3cccc(S(=O)(=O)N4CC(C)OC(C)C4)c3)nc12 (configuration not stated) | i | -6% | 7% | -17% | i
COc1ccc(C(O)c2nc(-c3ccc(Cl)cc3)cs2)cc1 (configuration not stated) | ? | 11µM* | ? | nt | i
SMILES | Abeta rescue | aSyn rescue | TDP-43 yeast inh | Mito fusion act | FUS yeast rescue
CC(=O)Nc1ccc(N2C(=O)CSC2c2c(F)cccc2Cl)cc1 (configuration not stated) | ? | nt | 6% | -1% | i
Cc1ccc(C)c(N2CCN(C(=O)CC3Sc4ccccc4NC3=O)CC2)c1 (configuration not stated) | i | ? | 22µM* | 14% | ?
COc1cc(Nc2cccc(-c3ccccc3)n2)cc(OC)c1OC | i | 5% | 32µM* | nt | i
Clc1ncnc2scc(-c3ccccc3)c12 | i | 15% | 19% | -1% | i
O=C(c1ccc(S(=O)(=O)Cc2cc(F)ccc2F)c([N+](=O)[O-])c1)N1CCOCC1 | i | 7% | 20µM* | nt | i
Oc1ccc(Cl)cc1C1C=C(c2ccc3c(c2)OCO3)NC(c2ccc(Cl)cc2)N1 (configuration not stated) | nt | -18% | nt | nt | nt
CC(C)c1ccc(S(=O)(=O)NCc2ccc3c(c2)OCO3)cc1 | i | 15% | 11µM* | 9% | i
COc1cc(OC)c(/C=C/c2cc3ccccc3c[n+]2C)c(OC)c1 | nt | -6% | nt | nt | nt
COc1cccc2nccc(/C=C/c3ccc(N(C)C)cc3)c12 | nt | -14% | nt | nt | nt
CC(CN1CCOCC1)OC(=O)c1ccccc1Cl (configuration not stated) | i | -8% | 0% | 1% | i
CC(C)(C)C(=O)NC(=S)Nc1ccc(C(F)(F)F)cc1 | 13µM* | 0% | 20% | -1% | i
CCOc1ccc(NCc2cccn2-c2nnc(N3CCC(C(=O)NCCc4ccc(OCC)c(OCC)c4)CC3)s2)cc1 | i | nt | 10% | nt | ?
O=C(C1COc2ccccc2O1)N1CCN(Cc2ccc(Br)cc2F)CC1 (configuration not stated) | ? | 14% | -3% | 11µM* | i
C=C(/C=C/c1ccc(N(C)C)cc1)c1nc2ccccc2s1 | nt | -67% | nt | nt | nt
CCOc1ccccc1NC(=O)CSc1nc2ccccc2nc1Cc1ccc(C)cc1 | i | nt | 25µM* | nt | i
CCCc1ccc(-c2csc(NC(=O)C3=COCCO3)n2)cc1 | i | -5% | 16µM* | ? | i
COc1ccc(/C(O)=C/C(=O)C(=O)NNC(=O)C(O)(c2ccccc2)c2ccccc2)cc1 | i | 8% | 2% | -1% | 28µM*
COc1ccc(NC(=O)c2cc(-c3cc(F)ccc3OC)n[nH]2)cn1 | i | -23% | 20µM* | nt | i
Cc1cc(=O)oc2cc(OCC(=O)N3CCC(O)CC3)c(Cl)cc12 | i | 10% | 1% | -1% | i
CC(C)c1ccccc1OCCNC(=O)c1cncc(Br)c1 | i | 14% | 20µM* | 4% | i
C(=N\NCc1ccccc1)/c1ccc2ncccc2c1 | ? | -15% | 13% | -6% | i
Cc1ccc(-c2nc(C(=O)NC3CCCCCC3)no2)cc1 | i | -3% | 18µM* | nt | i
CC(=O)Oc1[nH]c(=O)c2cccc3c2c1CCC3 | i | -4% | 28µM* | nt | i
Cc1nn(C(=O)c2ccccc2)c(C)c1Sc1ccc(Cl)cc1 | i | nt | 35µM* | nt | ?
